These results are taken from PubChem BioAssay (Tox21).

Inconclusive results are not listed. Entries that show only a call come without a potency. Calls of active or inactive are those of the source. Calls come from the whole dose curve; as a rule, active = well fitted cell-killing curve with a large enough effect in the repeat runs; inconclusive = weak or mixed curves, or effect the other way; inactive = flat fitted curve, though single readings scatter.
Potency is the fitted concentration of half-maximal effect.

The assay can be described thus: Caspase-3/7 induction in HepG2 cells by small molecules, qHTS cell viability counter screen (AID 1346981). Note: nearly all actives have a fitted effect of over 30% in size. To be noted: CellTiter-Fluor fluorescence, 17 h; series mostly up to 92.4 µM. From the text:
U.S. Tox21 Program National Center for Advancing Translational Sciences [NCATS] NIH Chemical Genomics Center [NCGC] U.S. Environmental Protection Agency [EPA] National Institutes of Environmental Health Sciences [NIEHS] National Toxicology Program [NTP] U.S. Food and Drug Administration [FDA] Tox21 Assay Overview: Apoptosis is a process of programmed cell death and plays a central role in the development of multicellular organisms. It is a highly regulated process and induces cell death by activating caspases, which are the members of cysteine aspartic acid-specific protease (caspase) family. Caspases involved in apoptosis are classified by their mechanism of action as initiator caspases (caspase-2, -8, -9 and -10) and executioner caspases (caspase-3, -6, and -7). Inhibition of apoptosis results in number of cancers, autoimmune diseases, inflammatory diseases and viral infection. To identify small molecule compounds that induce apoptosis, a homogeneous, luminescent Caspase-Glo 3/7 assay was used. Wild type HepG2 cells were used to screen Tox21 libraries for identifying caspase-3/7 activity inducers. Also cytotoxicity of the compounds was tested in parallel by measuring the cell viability using CellTiter-Fluor assay system in the same wells.
Tox21 Assay Protocol Summary: HepG2 cells were dispensed at 2,000 per well in 5uL of culture medium into white solid bottom 1536-well plates (Corning Life Sciences, Corning, NY) using a Multidrop Combi (Thermo Scientific, Waltham, MA) dispenser. The assay plates were incubated at 37 C and 5% CO2 for 5hr, and then 23nL of compounds dissolved in DMSO and positive control were transferred using a Pintool station ([…], San Diego, CA). The assay plates were incubated at 37C and 5% CO2 for 17hr. For cytotoxicity read, after 16hr incubation at 37C, 1uL CellTiter-Fluor reagent (Promega Corporation, Madison, WI) was added to each well of the assay plates using Flying Reagent Dispenser (FRD, Aurora Discovery, San Diego, CA). After 1hr incubation at 37C and 5% CO2, the fluorescence signal was quantified using a ViewLux plate reader (PerkinElmer, Shelton, CT).
Regarding `CCCCCCCC/C=C\CCCCCCCCCCCC(=O)O`, the Potency result was “inactive”.
With `CCC(=O)OC` the entry was “inactive”.
With `CC1=C(CC=O)C(C)(C)CCC1` the entry was “inactive”; with `C[C@@H]1CN(CCCn2c3ccccc3c3ccccc32)C[C@H](C)N1`, 29.8 µM (active).
With `CCOC(=O)/C=C/C(=O)OCC` the entry was “inactive”; with `CCCCCCCCN`, “inactive”; with `O=c1[nH]ncc2ccccc12`, “inactive”.
Take `CCCCN(CCN(CCCC)C(=O)N1CCOCC1)C(=O)N1CCOCC1`: the Potency entry was “inactive”.
To `COc1ncnc(NS(=O)(=O)c2ccc(N)cc2)c1OC` belongs “inactive”.
Consider `CC1(C)[C@H](C(=O)O)N2C(=O)C[C@H]2S1(=O)=O`, for which the Potency entry is “inactive”.
To `Cc1[nH]cnc1CN1CCc2c(c3ccccc3n2C)C1=O` belongs “inactive”; to `COc1ccccc1N1CCN(CCCCNC(=O)c2ccc(-c3ccc(C(C)=O)cc3)cc2)CC1`, “inactive”.
To `Cc1cc(C)cc(N)c1` belongs “inactive”; to `CCCCCCCCCI`, “inactive”; to `O=C(Nc1cccc2c(=O)cc(-c3nn[nH]n3)oc12)c1ccc(OCCCCc2ccccc2)cc1`, “inactive”.
`CC(CO)CO`: the Potency entry was “inactive”.
Consider `Cc1ccc(C(C)(C)O)cc1`, for which the Potency result is “inactive”.
With `CCC=CC#N` the entry was “inactive”.
With `Nc1nc2ccc([N+](=O)[O-])cc2s1` the figure was 61.1 µM (active); with `CC(C)=CC(=O)C=C(C)C`, “inactive”; with `CC(=O)OCC[N+](C)(C)C`, “inactive”.
With `CCOc1ccc(Cc2nccc3cc(OCC)c(OCC)cc23)cc1OCC` the figure was 29.8 µM (active); with `CN1C(=O)N(c2ccccc2Br)Cc2cnc(Nc3ccc4c(c3)OCC(CO)O4)nc21` (stereo not given), 15.4 µM (active); with `CC(C)=CCC1C(=O)N(c2ccccc2)N(c2ccccc2)C1=O`, “inactive”.
With `CN1CC(=O)N2[C@H](c3ccc4c(c3)OCO4)c3[nH]c4ccccc4c3C[C@@H]2C1=O`, the Potency entry is “inactive”.
To `O=Cc1c2ccccc2c(Cl)c2ccccc12` belongs “inactive”; to `CC[N+](CC)(CCNC(=O)C(=O)NCC[N+](CC)(CC)Cc1ccccc1Cl)Cc1ccccc1Cl`, “inactive”.
Turning to `OCCN1CCN(CCCN2c3ccccc3Sc3ccc(Cl)cc32)CC1`, the Potency was 26.6 µM (active).
To `C=C(C)C(=O)OCCCCCCCCCCCCC` belongs “inactive”; to `O=C(O)C[C@H](NC(=O)OCc1ccccc1)C(=O)O`, “inactive”.
With `COC(=O)CS` the entry was “inactive”; with `CC(CCC(=O)O)C(=O)O` (stereo not given), “inactive”.
To `Clc1cc(Cl)nc(Cl)n1` belongs “inactive”; to `CC(O)c1ccccc1` (stereo not given), “inactive”.
On to `CCOC(=O)c1ccc(I)cc1`, for which the Potency result was “inactive”.
To `OC[C@H]1O[C@@H](n2cnc3c(=S)nc[nH]c32)[C@H](O)[C@@H]1O` belongs “inactive”; to `O=C1Cc2cc(Cl)ccc2N1`, “inactive”; to `CC(C)C=O`, “inactive”.
With `C/C=C/C=C/C=O` the entry was “inactive”; with `COc1cc(C(=O)NCCCCCC(=O)O)cc(OC)c1OC`, “inactive”.
